26 compounds from PubChem BioAssay (NCATS) can be followed below.

Where “and” joins values, the source holds several entries; their conditions need not be identical. Equal values may be shown once. Inconclusive results are not listed. Some structures have more than one record in an assay (separate samples or runs), and their calls can disagree. Calls of active or inactive are those of the source. Unless noted, calls come from the whole dose curve; as a rule, active = well fitted curve in the direction sought with a large enough effect; inconclusive = small, poorly fitted or top-dose-only effect, or another doubt; inactive = no such curve, though single readings can be large; an effect the other way counts as inactive or inconclusive.

For assay [1], the target named is 3',5'-cyclic-AMP phosphodiesterase 4B (Homo sapiens) (UniProt Q07343). The assay can be described thus: qHTS Assay for Inhibitors of PDE-IV (AID 607; active = well fitted activation curve with a large enough effect in the main read-out, with a control signal flat, not every such curve was filed as active; note: % of control where 0% means no effect). An outline of the steps:
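Live HEK293 cells with a modified cyclic nucleotide-gated (CNG) channel report intracellular cAMP via membrane-potential dye fluorescence (ex 535/em 590 nm). Endogenous PDE-IV was targeted. Compounds were tested at up to 22.9 uM final; RO 20-1724 100 uM served as control.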
Background: Quantitative high-throughput screening tests each substance at several concentrations.

For assay [2], the target named is Guanine nucleotide-binding protein G(i) subunit alpha-1 (Homo sapiens) (UniProt P63096). The assay can be described thus: qHTS Assay for Inhibitors of RGS12 GoLoco Motif Activity (Green Fluorophore) (AID 879).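 Note: 0% = labeled peptide with Gαi1 and full inhibition = labeled peptide alone without protein; negative values mean loss of peptide binding seen as reduced polarization.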 An outline of the steps: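 A drop in FITC polarization marked displacement of the FITC-tagged RGS12 GoLoco peptide (10 nM) from Gαi1 (50 nM). Compounds were incubated 10 min at room temperature in Tris pH 7.5 buffer containing 150 mM NaCl, 0.1 mM GDP and 0.05% NP40; unlabeled peptide titration served as control.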
Chain of Guanine nucleotide-binding protein G(i) subunit alpha-1 (Homo sapiens) (P63096 whole entry, looked up): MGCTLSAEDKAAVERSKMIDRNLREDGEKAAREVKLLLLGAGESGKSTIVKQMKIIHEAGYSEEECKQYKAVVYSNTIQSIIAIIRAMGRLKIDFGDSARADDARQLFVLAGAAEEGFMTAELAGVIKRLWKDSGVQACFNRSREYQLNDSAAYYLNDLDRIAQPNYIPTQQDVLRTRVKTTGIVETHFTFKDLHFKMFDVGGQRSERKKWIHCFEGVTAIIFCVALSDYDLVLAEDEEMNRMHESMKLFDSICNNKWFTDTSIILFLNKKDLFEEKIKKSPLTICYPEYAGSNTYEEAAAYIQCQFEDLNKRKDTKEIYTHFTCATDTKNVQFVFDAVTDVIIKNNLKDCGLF

The target of assay [3] is Cytochrome P450 2C9 (Homo sapiens) (UniProt P11712). Kind of assay: qHTS Assay for Inhibitors and Substrates of Cytochrome P450 2C9 (AID 883). Note: nearly all actives have a fitted effect of over 60% in size. Note: potency is the fitted concentration of half-maximal effect. A digest of the protocol: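 A luminogenic readout tracked human CYP2C9 (10nM) converting deoxyluciferin (100uM, at KM) in 25mM KPO4 during 60 min at 37C with regenerated NADPH. Values normalized to 57uM sulphaphenazole as complete inhibition.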
Chain of Cytochrome P450 2C9 (Homo sapiens) (P11712 whole entry, looked up): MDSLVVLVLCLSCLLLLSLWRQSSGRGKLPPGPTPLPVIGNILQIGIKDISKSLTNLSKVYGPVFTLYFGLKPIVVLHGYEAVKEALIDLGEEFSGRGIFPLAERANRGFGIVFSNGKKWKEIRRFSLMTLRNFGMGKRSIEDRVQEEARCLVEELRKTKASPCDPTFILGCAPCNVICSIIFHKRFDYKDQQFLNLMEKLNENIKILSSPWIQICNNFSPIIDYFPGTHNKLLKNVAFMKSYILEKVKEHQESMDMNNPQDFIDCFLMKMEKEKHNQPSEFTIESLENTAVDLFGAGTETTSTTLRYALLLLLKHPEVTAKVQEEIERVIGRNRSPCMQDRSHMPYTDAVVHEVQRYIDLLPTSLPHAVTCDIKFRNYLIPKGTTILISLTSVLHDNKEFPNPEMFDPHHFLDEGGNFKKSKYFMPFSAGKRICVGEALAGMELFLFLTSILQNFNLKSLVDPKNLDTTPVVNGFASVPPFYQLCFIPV

Assay [4] concerns the target Cytochrome P450 3A4 (Homo sapiens) (UniProt P08684). Kind of assay: qHTS Assay for Inhibitors and Substrates of Cytochrome P450 3A4 (AID 884). Note: % is set by controls: 0 for no effect and ±100 for the full control effect; nearly all actives have a fitted effect of over 50% in size. An outline of the steps:
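Luminescent readout of luciferin produced by CYP3A4 (20 nM) dealkylation of Luciferin-PPXE, 25 uM (its KM). NADPH-driven reaction ran 60 min at RT after 10 min compound preincubation; data scaled to 57 uM ketoconazole as 100% inhibition.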

The target in assay [5] is Cytochrome P450 2D6 (Homo sapiens) (UniProt P10635). Kind of assay: qHTS Assay for Inhibitors and Substrates of Cytochrome P450 2D6 (AID 891). Note: nearly all actives have a fitted effect of over 60% in size. Note: potency is the fitted concentration of half-maximal effect. An outline of the steps: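 Luminescent read-out of luciferin formed by 5 nM human CYP2D6 demethylating 30 uM Luciferin-ME EGE (Km level) over 60 min at room temperature after NADPH regeneration addition. Data normalized to full inhibition by 1.43 uM quinidine.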
Chain of Cytochrome P450 2D6 (Homo sapiens) (P10635 whole entry, looked up): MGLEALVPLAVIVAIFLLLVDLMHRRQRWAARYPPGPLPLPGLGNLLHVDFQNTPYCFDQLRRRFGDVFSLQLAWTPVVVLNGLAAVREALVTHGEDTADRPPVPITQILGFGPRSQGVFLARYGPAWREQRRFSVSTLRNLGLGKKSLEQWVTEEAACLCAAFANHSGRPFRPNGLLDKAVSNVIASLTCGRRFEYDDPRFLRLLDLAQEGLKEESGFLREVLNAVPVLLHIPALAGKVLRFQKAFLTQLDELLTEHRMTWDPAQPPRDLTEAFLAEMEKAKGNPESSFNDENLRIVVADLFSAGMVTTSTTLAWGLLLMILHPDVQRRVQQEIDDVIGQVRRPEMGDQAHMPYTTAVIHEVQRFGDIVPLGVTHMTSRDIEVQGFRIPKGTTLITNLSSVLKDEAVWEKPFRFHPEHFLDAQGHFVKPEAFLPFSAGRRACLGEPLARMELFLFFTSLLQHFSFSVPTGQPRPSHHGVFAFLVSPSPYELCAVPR

The target of assay [6] is Cytochrome P450 2C19 (Homo sapiens) (UniProt P33261). The assay can be described thus: qHTS Assay for Inhibitors and Substrates of Cytochrome P450 2C19 (AID 899). Note: nearly all actives have a fitted effect of over 60% in size. Note: potency is the fitted concentration of half-maximal effect. An outline of the steps:
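NADPH-dependent conversion of Luciferin-H EGE (10uM, at KM) by 5nM enzyme in 50mM KPO4, 60 min at 37C following 10 min compound preincubation. Stopped with luciferin detection buffer; luminescence read after 20 min.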

Assay [7] can be described thus: qHTS Assay for Identification of Small Molecule Antagonists for NFkB Signaling Pathway (AID 895; active = well fitted inhibition curve with a large enough effect in the signal ratio, with a control signal flat, not every such curve was filed as active; the % refers to the signal ratio; note: % is set by controls: 0 for no effect and ±100 for the full control effect). A digest of the protocol: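 NFkB-bla ME-180 cervical carcinoma cells with beta-lactamase reporter under NFkB response element; compounds added, then TNF alpha at 10 pM final (EC50), 5 h at 37 C. LiveBLAzer substrate 2 h, room temperature; emission 460/530 nm at 405 nm excitation.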

Assay [8] is described as follows: Cellular Toxicity (caspase-3) HepG2 (AID 654).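 Note: cells exposed to compound for 16 hours before reading; 0% = DMSO alone and 100% = caspase signal from 100 µM tamoxifen.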 An outline of the steps:
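Caspase 3/7 activation in HepG2 is measured as rising luminescence after a 16 hr treatment at 37 °C. Values are scaled between DMSO basal and 100 uM tamoxifen, and AC50 is fitted with the Hill equation.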

Assay [9] in a line: Cellular Toxicity (caspase-3) Jurkat (AID 655).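 Note: cells exposed to compound for 16 h at 37 °C before reading.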 A digest of the protocol: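 Jurkat cells (5000/well) in complete medium exposed 16 h at 37 C; caspase-3/7 activity read by Caspase-Glo luminescence after 20 min at room temperature. Normalized to DMSO and 100 uM tamoxifen; AC50 from Hill fits.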
Assay [10] can be described thus: Cellular Toxicity (caspase-3) HUV-EC-C (AID 656). An outline of the steps:
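HUV-EC-C cells (1000/well) in complete medium, compound-treated 16 h at 37 °C; caspase-3/7 activity read by Caspase-Glo 3/7 luminescence. Normalized to DMSO (basal) and 100 uM tamoxifen (100%); AC50 from Hill-equation concentration-response fits.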

A short description of assay [11]: Cellular Toxicity (caspase-3) SHSY5Y (AID 657). An outline of the steps: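 SH-SY5Y human neuroblastoma cells, 1500/well, exposed to compound for 16 hours at 37 °C in complete medium. Caspase-3/7 activity read by Caspase-Glo luminescence after 1 hr at room temperature, normalized to DMSO and 10 uM staurosporine; AC50 from Hill fit.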
Assay [12] can be described thus: Cellular Toxicity (caspase-3) BJ (AID 658).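 Note: 0% = DMSO basal and 100% = 10 µM staurosporine.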 An outline of the steps:
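Plated BJ cells (1000/well) rested 5 hr, received compound for 16 hr at 37 °C, then Caspase-Glo 3/7 reagent for 1 hr at room temperature before luminescence reading.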

Assay [13] can be described thus: Cellular Toxicity (caspase-3) MRC-5 (AID 659).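 Note: 0% = DMSO basal and 100% = 10 µM staurosporine.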 An outline of the steps:
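Apoptosis readout in MRC-5 cells: luciferase light generated after caspase 3/7 cleaves a peptide-aminoluciferin substrate, measured post 16 hr compound incubation at 37 °C.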

A short description of assay [14]: Cellular Toxicity (caspase-3) Mesangial (AID 660).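 Note: cells exposed to compound for 16 h before the caspase read.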 A digest of the protocol:
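Seed cells derived from normal human renal glomeruli, incubate 5 h, add compounds across concentrations and incubate 16 h at 37 °C. Caspase 3/7 activation is then quantified by luciferase light, with AC50 derived by Hill modeling.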

Assay [15] can be described thus: Cellular Toxicity (caspase-3) SK-N-SH (AID 661).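 Note: 0% = DMSO basal and 100% = 10 µM staurosporine.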 A digest of the protocol: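 Cells were seeded and incubated 5 hr at 37 °C, dosed with compound over a concentration range for 16 hr, then given Caspase-Glo 3/7 reagent for 1 hr at room temperature before luminescence reading.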
Assay [16] in a line: Cellular Toxicity (caspase-3) H-4-II-E (AID 663).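 Note: cells exposed to compound for 16 hr before readout.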 A digest of the protocol: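 Caspase 3/7 activation measured in H-4-II-E cells in complete culture medium after 16 hr treatment at 37 °C, using luciferase-coupled substrate readout; AC50 values come from Hill-equation fits of normalized concentration-response data.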
A short description of assay [17]: Cellular Toxicity (caspase-3) Hek293 (AID 664).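 Note: cells exposed to compound for 16 h at 37 °C before readout.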 As to conditions: HEK293 caspase-3 activation; caspase-3 activation: at 92.2 µM (top of the series), DMSO = 0%, 100 µM tamoxifen = 100%. A digest of the protocol: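 qHTS, HEK293 (human embryonic kidney), 16 h cpd exposure in complete medium. Caspase-3/7 activation = luminescence increase; normalized to DMSO/100 uM tamoxifen; Hill-fit AC50.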

Assay [18] can be described thus: Cellular Toxicity (caspase-3) N2a (AID 665).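 Note: compound exposure lasted 16 h at 37 °C before readout.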 A digest of the protocol: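 Caspase-3/7 activation, measured as increased luminescence from aminoluciferin release, is quantified in mouse N2a cells exposed to compounds for 16 h. Values are normalized to DMSO and 10 uM staurosporine, with AC50 derived by Hill modelling.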
Assay [19] is described as follows: Cellular Toxicity (caspase-3) NIH 3T3 (AID 666).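 Note: caspase signal read after 16 h compound exposure; 0% = DMSO basal and 100% = 100 µM tamoxifen stimulation.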 An outline of the steps: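 Cells were plated at 1000 per well and incubated 5 hr at 37°C, then compound was added for 16 hr. Caspase-Glo 3/7 reagent followed for 20 min at room temperature before luminescence was read.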
The nature of assay [20]: Cellular Toxicity (caspase-3) Renal Proximal Tubule (AID 667).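 Note: cells exposed to compound for 16 hours at 37 °C before detection; 0% = DMSO basal and 100% = 10 µM staurosporine.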 A digest of the protocol: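 Freshly isolated primary rat kidney proximal tubule cells, 1000/well, treated 16 hr at 37 °C, then Caspase-Glo 3/7 luminescence after 1 hr. Normalized to DMSO and 10 uM staurosporine; AC50 from Hill fit.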

Chain of Cytochrome P450 2C19 (Homo sapiens) (P33261 whole entry, looked up): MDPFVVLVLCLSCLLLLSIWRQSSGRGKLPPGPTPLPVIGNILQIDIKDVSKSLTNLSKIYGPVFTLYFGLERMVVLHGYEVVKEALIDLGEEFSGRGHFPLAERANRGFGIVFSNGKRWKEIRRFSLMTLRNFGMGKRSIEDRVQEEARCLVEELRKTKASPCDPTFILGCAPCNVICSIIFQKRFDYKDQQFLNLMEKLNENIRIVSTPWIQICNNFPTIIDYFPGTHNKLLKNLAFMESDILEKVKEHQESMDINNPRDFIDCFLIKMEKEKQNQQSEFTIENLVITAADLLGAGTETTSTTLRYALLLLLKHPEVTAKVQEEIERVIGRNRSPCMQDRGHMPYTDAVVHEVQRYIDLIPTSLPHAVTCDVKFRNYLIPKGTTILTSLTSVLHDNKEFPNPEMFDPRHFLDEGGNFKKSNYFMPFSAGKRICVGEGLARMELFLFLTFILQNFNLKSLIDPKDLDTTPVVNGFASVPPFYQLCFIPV
Chain of Cytochrome P450 3A4 (Homo sapiens) (P08684 whole entry, looked up): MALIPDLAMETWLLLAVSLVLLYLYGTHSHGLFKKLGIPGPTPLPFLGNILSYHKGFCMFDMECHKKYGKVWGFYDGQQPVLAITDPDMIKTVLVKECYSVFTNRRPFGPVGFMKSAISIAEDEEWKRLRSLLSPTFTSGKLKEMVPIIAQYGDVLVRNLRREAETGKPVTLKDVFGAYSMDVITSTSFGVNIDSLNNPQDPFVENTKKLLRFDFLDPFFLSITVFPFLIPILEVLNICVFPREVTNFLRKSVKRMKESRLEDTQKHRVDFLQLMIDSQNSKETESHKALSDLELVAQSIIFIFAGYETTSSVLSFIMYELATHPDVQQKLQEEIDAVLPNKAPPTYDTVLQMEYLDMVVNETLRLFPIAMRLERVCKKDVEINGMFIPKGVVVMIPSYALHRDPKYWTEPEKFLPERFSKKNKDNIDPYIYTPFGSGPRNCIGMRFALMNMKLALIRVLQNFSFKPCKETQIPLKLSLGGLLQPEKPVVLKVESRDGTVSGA
Chain of 3',5'-cyclic-AMP phosphodiesterase 4B (Homo sapiens) (Q07343 whole entry, looked up): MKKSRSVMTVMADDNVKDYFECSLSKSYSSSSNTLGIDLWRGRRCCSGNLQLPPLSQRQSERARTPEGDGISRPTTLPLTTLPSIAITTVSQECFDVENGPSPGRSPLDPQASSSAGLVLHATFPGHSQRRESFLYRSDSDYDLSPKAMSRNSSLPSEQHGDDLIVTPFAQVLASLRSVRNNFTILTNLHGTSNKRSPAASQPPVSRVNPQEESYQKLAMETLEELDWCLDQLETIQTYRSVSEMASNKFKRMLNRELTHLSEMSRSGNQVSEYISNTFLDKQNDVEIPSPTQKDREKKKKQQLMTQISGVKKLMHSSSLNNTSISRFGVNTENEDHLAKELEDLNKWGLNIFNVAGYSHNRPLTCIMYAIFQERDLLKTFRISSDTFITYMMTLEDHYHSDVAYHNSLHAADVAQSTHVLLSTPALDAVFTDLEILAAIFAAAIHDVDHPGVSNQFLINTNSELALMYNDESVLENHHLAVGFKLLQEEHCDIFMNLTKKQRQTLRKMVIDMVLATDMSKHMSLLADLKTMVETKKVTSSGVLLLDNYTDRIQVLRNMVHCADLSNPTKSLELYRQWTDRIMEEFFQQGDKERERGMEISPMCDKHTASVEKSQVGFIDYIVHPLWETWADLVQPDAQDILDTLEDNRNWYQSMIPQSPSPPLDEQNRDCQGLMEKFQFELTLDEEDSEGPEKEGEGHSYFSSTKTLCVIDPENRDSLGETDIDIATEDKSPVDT

In the case of `COC(=O)Nc1nc2ccc(C(=O)c3cccs3)cc2[nH]1`, the Potency entry in [1], in assay [2], in assay [3], in assay [5] and in assay [6] was “inactive” in each case. Further, the outcome in assay [4] was inactive.

Turning to `CC[N+](CC)(CC)CCOc1cccc(OCC[N+](CC)(CC)CC)c1OCC[N+](CC)(CC)CC`, the Potency entry in [1] and in assay [2] was “inactive” each time.

For `O=C1N(c2ccccc2)c2ccccc2C1(Cc1ccncc1)Cc1ccncc1`, the Potency result in assay [1], in assay [2] and in assay [5] was “inactive” in each case. The Potency in [3] is 3.98 µM (active) and 7.94 µM (active); in assay [6], 3.16 µM (active) and 199 nM (active).

Take `Cn1cnc2c1c(=O)[nH]c(=O)n2C`: the Potency entry in assay [1], in assay [2] and in assay [7] was “inactive” each time.

For `CCOC(=O)Nc1ccc(NCc2ccc(F)cc2)nc1N`, the Potency entry in assay [1] is “inactive”.

Regarding `O=c1[nH]cc(F)c(=O)[nH]1`, the Potency result in [1], in [9], in [15], in assay [17], in [2] and in assay [3] was “inactive” throughout. Besides, the Potency entry in [5] and in assay [6] was “inactive” in each case. Further, the compound was called inactive in assay [8], in [10], in assay [11], in assay [12], in [13] and in assay [14]. Also, the compound was called inactive in [16], in [18], in assay [19], in [20] and in assay [4].

In the case of `CN(C)C(=N)N=C(N)N`, in assay [1], the Potency result was “inactive”.

As to `Cc1cn([C@H]2C[C@H](N=[N+]=[N-])[C@@H](CO)O2)c(=O)[nH]c1=O`, the call in assay [8], in assay [10], in assay [11], in assay [12], in [13] and in assay [14] was inactive. The outcome in assay [16], in assay [18], in assay [19] and in assay [20] was inactive. Moreover, the Potency entry in assay [9], in assay [15] and in assay [17] was “inactive” each time.

Regarding `Cc1ccc(-c2cc(C(F)(F)F)nn2-c2ccc(S(N)(=O)=O)cc2)cc1`, the result in assay [8], in assay [10], in [11], in assay [12], in assay [13] and in assay [18] was inactive. Further, the result in assay [19] and in assay [20] was inactive. For the same compound, the Potency entry in [9], in assay [15] and in assay [17] was “inactive” throughout.

Regarding `CN(C)c1nc(N(C)C)nc(N(C)C)n1`, the Potency entry in [1], in assay [2] and in assay [7] was “inactive” throughout.

Take `CN(C)CCC=C1c2ccccc2C=Cc2ccccc21`: the Potency result in [1] is “inactive”. Also, the call in [4] was inactive. In addition, the Potency in assay [5] was 6.31 µM (active).

Turning to `O=C(Nc1ccc([N+](=O)[O-])cc1Cl)c1cc(Cl)ccc1O`, the Potency result in [2] is “inactive”. Also, in assay [3], the Potency is 631 nM (active).

Take `CN1CCC(=C2c3ccccc3C=Cc3ccccc32)CC1`: the Potency result in assay [2] is “inactive”. Also, in [5], the Potency is 2.51 µM (active) and 3.98 µM (active).

As to `COc1cc2nc(N3CCN(C(=O)c4ccco4)CC3)nc(N)c2cc1OC`, the Potency entry in [1], in [3] and in assay [5] was “inactive” each time. Besides, in assay [4], the compound was called inactive.

Regarding `COc1cc2nc(N(C)CCCNC(=O)C3CCCO3)nc(N)c2cc1OC` (centres undefined), the compound was called inactive in [4].

For `COc1nc(C)nc(Cl)c1NC1=NCCN1`, the Potency entry in assay [1] and in assay [6] was “inactive” each time. In addition, the compound was classed as inactive in assay [4].

For the compound `CC(C)Cc1ccc(C(C)C(=O)O)cc1` (centres undefined), in [4], the outcome was inactive.

As for `C[C@](N)(Cc1ccc(O)c(O)c1)C(=O)O`, the Potency entry in [2] and in assay [7] was “inactive” each time.

Regarding `Clc1ccc(C(c2ccccc2Cl)C(Cl)Cl)cc1` (centres undefined), the result in [8], in [10], in [11], in assay [12], in assay [13] and in assay [14] was inactive. Besides, the outcome in assay [19] and in assay [20] was inactive. Besides, the Potency result in assay [9] was “inactive”. Besides, the caspase-3 activation in [17] was 133% (active).

Consider `CC[C@@]1(O)C(=O)OCc2c1cc1n(c2=O)Cc2cc3c(CN(C)C)c(O)ccc3nc2-1`, for which the Potency result in [1] was “inactive”. The result in assay [4] was inactive.

Consider `CN(C)CCCN1c2ccccc2CCc2ccc(Cl)cc21`, for which the Potency entry in [1], in [3], in assay [7] and in assay [6] was “inactive” each time.

With `CCOC(=O)c1ncn2c1CN(C)C(=O)c1cc(F)ccc1-2`, the Potency result in [1], in assay [3], in [5] and in assay [6] was “inactive” each time. For the same compound, the call in assay [4] was inactive.

In the case of `NCCCCCC(=O)O`, the Potency entry in [1] is “inactive”. In addition, the call in assay [4] was inactive.

`CN(Cc1cnc2nc(N)nc(N)c2n1)c1ccc(C(=O)N[C@@H](CCC(=O)O)C(=O)O)cc1`: in assay [1], the Potency entry was “inactive”. The result in [4] was inactive.

Consider `O=C(C1CCCCC1)N1CC(=O)N2CCc3ccccc3C2C1` (centres undefined), for which, in assay [7], the Potency entry is “inactive”.

For the compound `CCc1cccc2c3c([nH]c12)C(CC)(CC(=O)O)OCC3` (centres undefined), the Potency result in assay [2] is “inactive”.
